These entries were drawn from the full list.
aSyn UTR act: Activators working through SNCA 5'UTR binding (MLPCN); 300,000 compounds, 7.1% hits; alpha-synuclein 5'UTR reporter, activators screen; AID 1814; activity score, % (tested at 7.5 µM), hits read low; in the data active = activity score below about -60%
Active calls of the source: *.

SMILES	aSyn UTR act
Cc1sc(NC(=O)c2ccco2)nc1-c1ccc2c(c1)CC(C)N2C(=O)C1CC1 (stereo not given)	-106*
CCOC(=O)c1sc(NC(=O)C(C)(C)C)cc1C	-166*
O=C(Nc1ccc2c3c(cccc13)CC2)c1ccc(Br)o1	-76*
COc1ccc2c(c1)S/C(=C\C(=O)c1ccncc1)N2C	-165*
O=C(Nc1nnc(C2CCCCC2)s1)c1ccc(Br)s1	-219*
Cn1ccnc1SCC(=O)Nc1ccc2nc(SCC(=O)NC3CC3)sc2c1	-152*
C(=N\Nc1nc2ccccc2[nH]1)/c1ccc2ncccc2c1	95
Cc1ccc(/C=C2\OC(=O)c3ccccc32)cc1	-83*
O=S(=O)(Nc1ccc2c(c1)OCCO2)c1cccs1	-91*
Cc1nn(-c2ccccc2)c(Cl)c1/C=C/C(=O)c1ccccc1	-107*
Cc1nc(NC(=S)NC(=O)c2cccs2)ccc1Br	-161*
Cc1ccc(C(=O)N/C(N)=N/c2nc3ccccc3o2)cc1	-114*
Cc1cccc2c1-c1sc(C(=O)Nc3cccnc3)cc1CO2	-118*
C1=Nc2ccccc2CN1c1ccccc1	-120*
O=C(Nc1nnc(S(=O)(=O)N2CCOCC2)s1)c1cccc(F)c1	-102*
CC1CCc2nc(NC(=O)C3COc4ccccc4O3)sc2C1 (stereo not given)	63
CCCC(=O)c1ccc(N2CCCCCC2)c(F)c1	-137*
CC(C)c1ccc(N2C=Nc3ccc(C(C)C)cc3C2)cc1	-63*
C/C(=N\Nc1ccc([N+](=O)[O-])cc1)c1cccc(N)c1	-199*
COCCNc1oc(-c2ccc(C)cc2)nc1C#N	-107*
O=C(Nc1cccc2cccnc12)c1ccc2c(c1)OCCO2	-178*
CC(C)(C)C(=O)O/N=C(\N)c1ccc(-c2csnn2)cc1	-131*
Cc1cc(C(=O)O)ccc1N/C=C1\CCCC(C)C1=O (stereo not given)	-131*
CCS(=O)(=O)NCCc1csc(-c2ccccc2)n1	-63*
O=[N+]([O-])c1nn(-c2ccc3c(c2)OCCO3)n(O)c1=Nc1ccccc1	80
SMILES	aSyn UTR act
O=C(NC1CCCC1)C(c1ccncc1)N(Cc1ccco1)C(=O)c1ccc(-c2ccccc2)[nH]1 (stereo not given)	-68*
Nn1c(COc2ccccc2)nc2ccccc2c1=O	-70*
Cc1cc(C)nc(/N=C(\N)N2CCc3ccccc32)n1	-62*
C/C(=N/NC(=O)c1ccccc1)C1=C(O)CC(C)(C)CC1=O	-95*
COc1cccc2cc(CC(=O)c3ccccc3)c(=O)oc12	-147*
COc1ccc(OCCNC(=O)c2ccc(C)cc2)cc1	-79*
CCCCC(=O)NC(c1ccccc1OC)c1ccc2cccnc2c1O (stereo not given)	101
CCOC(=O)c1c(C)[nH]c(C(=O)OCc2ccc(F)cc2)c1C	-170*
COCCc1nc2ccc(C(=O)N(C)Cc3cccc(-n4cccn4)c3)cc2o1	-75*
CCC(=O)Nc1cccc(NC(=O)c2ccc(Br)cc2)c1	-117*
CCc1ccc(N=c2c([N+](=O)[O-])nn(-c3ccccc3)n2O)cc1	-88*
CC1(C)CCC(=O)N2CC[C@H]3C[C@H](OC(=O)Nc4ccc5c(c4)OCO5)C[C@@H]1[C@H]32	-105*
Cc1ccc(Nc2nc(N)nc(CSCCO)n2)cc1	-112*
CC(C)(C)c1ccc(NC(=O)Nc2ccc(F)cc2)cc1	-245*
COc1ccc(NC(=S)N2CCC(c3ccccc3)C2)cc1 (stereo not given)	-169*
COCc1nc2oc3ccc(F)cc3c(=O)c2cc1C(=O)OC	-108*
CC(=O)Oc1c(-c2ccc(Br)o2)oc2ccccc2c1=O	-66*
COC(=O)c1ccc2nc(Nc3nc4ccc(F)cc4s3)sc2c1	75
c1ccc(-c2csc(-c3ccncc3)n2)cc1	-74*
O=C(Nc1nc2c(s1)CCCC2=O)c1cnccn1	-88*
COc1cccc(NC(=S)NC(=O)/C=C/c2ccco2)c1	-114*
COc1ccc(NC(=O)CN2CCC(C)CC2)c([N+](=O)[O-])c1	-68*
CC(=O)c1cccc(Nc2nc(-c3ccccc3)cs2)c1	-145*
CC(=O)Nc1ccc2c(c1)c1ccccc1n2C(C)=O	-65*
Clc1ccc(Cl)c2sc(N3CCOCC3)nc12	-66*
SMILES	aSyn UTR act
O=[N+]([O-])c1cc(C(F)(F)F)ccc1Sc1ccc2ccccc2n1	-75*
CC(C)(C)OC(=O)N/N=C\C=C\c1ccc2c(c1)OCO2	-197*
CC(=O)COc1ccc2c(C)c(C)c(=O)oc2c1	-118*
CCCCCOc1ccc(Br)cc1/C(C)=N/NC1=NCCN1	88
CCOC(=O)C1(Cc2cccc(Cl)c2)CCCN(C(=O)c2cc(C)on2)C1 (stereo not given)	-72*
CCC(C)OC(=O)n1ccc(C(=O)Nc2nccs2)n1 (stereo not given)	-69*
O=C(Nc1ccc(CN2CCCCC2)cc1)c1ccc(Br)o1	-76*
FCCCOc1ccc(/C=N/OCc2ccc(Cl)cc2)cc1	-70*
C/C(=N/NC(=O)c1ccccn1)c1ccc(O)cc1	-90*
CCc1ccc(-c2cc(C(=O)NCc3ccccn3)c3ccccc3n2)cc1	-227*
Cc1nn(-c2ccccc2Cl)c(Cl)c1/C=N/Nc1nc2ccccc2s1	69
O=C(CSc1nc2ccccc2o1)N/N=C/c1ccco1	-82*
Cc1ccc(COc2ccc(C)nc2[N+](=O)[O-])cc1	-118*
O=C(N/N=C/c1cccc(F)c1)c1c(O)c2c([nH]c1=O)CCCC2	-137*
COc1cc2ccccc2cc1C(=O)NCC(c1cccs1)N(C)C (stereo not given)	-106*
Oc1ccccc1-c1nnc(SCCN2CCOCC2)n1Cc1ccccc1	81
CCCN1CCN(CCCNC(=O)c2ccc3nc(N4CCCCC4)sc3c2)CC1	-214*
COc1ccc(Cl)cc1C(=O)O/N=C(\N)c1ccccn1	-159*
CCCn1c(NCc2cc(OC)ccc2OC)nc2ccccc21	-98*
CN(C(=O)c1cccc(COc2ccc(Cl)cc2Cl)c1)c1ccccc1	-120*
O/N=C/c1cc(Br)ccc1OCc1ccc(F)cc1	-79*
CCCN1CN=C(Nc2nc3ccccc3o2)NC1	-113*
COc1ccccc1Nc1ccc(Nc2ccccc2OC)nn1	-171*
Cc1nc(NC(=O)CN2CCOCC2)sc1-c1ccccc1	-74*
CCOC(=O)N1CCC(=NNc2nc3ccccc3s2)CC1	-112*
SMILES	aSyn UTR act
CC(=O)c1c(C)[nH]c(C2=NNC(=NC(C)(C)C)SC2)c1C	-97*
O=C(Nc1ccc2nccnc2c1)c1cnccn1	-79*
Cc1ccc(C(=O)Nc2cccc3cccnc23)cc1Br	-178*
Cc1ccc2oc(-c3ccc(C)c(NC(=S)NC(=O)c4cccs4)c3)nc2c1	-193*
Fc1ccc(CSc2nnc(-c3ccco3)o2)cc1	-117*
S=c1[nH]cnc2sc(-c3ccccc3)cc12	-71*
N/C(=N\OC(=O)c1cc(Cl)ccc1Cl)c1ccncc1	-229*
O=C(COC(=O)c1ccccc1Br)NCCC1=CCCCC1	-64*
O=C(/C=C/c1cccs1)Nc1cccnc1	-175*
CCOC(=O)C1CCCN(C(=O)c2ccc3oc(CCc4ccccc4)nc3c2)C1 (stereo not given)	-72*
COc1ccc2c(c1)CCc1c(C(=O)NCc3ccco3)noc1-2	-120*
Cc1cccc(NC(=O)C2Cc3ccccc3O/C2=N\O)c1 (stereo not given)	-138*
CN1CCN(C(c2ccc(Cl)cc2)c2cc(Cl)c3cccnc3c2O)CC1 (stereo not given)	77
C/C(=N\NC(=O)c1ccoc1C)c1cccnc1	-117*
CCCOc1ccc(/C=N/NC(=O)CSc2ccccn2)cc1OC	-77*

Source: PubChem BioAssay (Broad Institute)
